In experiment [1] the target is Progesterone receptor (Homo sapiens) (UniProt P06401). As to the kind of experiment: qHTS assay to identify small molecule agonists of the progesterone receptor (PR) signaling pathway (AID 1346784; calls by dose curve; further: nearly all actives have a fitted effect of over 30% in size; further: potency means the concentration at half of the fitted maximal effect). An outline of the steps:
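Agonist qHTS: compounds pinned onto 3,000 PR-UAS-bla HEK 293T cells per well in charcoal-stripped serum medium, 16hr at 37C, then beta-lactamase activity measured by LiveBLAzer FRET fluorescence after 2 hours at room temperature.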

Experiment [2] shares this target. As to the kind of experiment: qHTS assay to identify small molecule antagonists of the progesterone receptor (PR) signaling pathway (AID 1346795; active means well fitted inhibition curve with a large enough effect in the signal ratio in the repeat runs, not every such curve was filed as active; the % refers to the signal ratio). An outline of the steps:
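Antagonist mode with agonist R5020 at 1 nM final and 16 hr incubation at 37C. Reporter was beta-lactamase driven by UAS in HEK293T (PR-UAS-bla), 2% charcoal-stripped serum; signal from LiveBLAzer FRET substrate, 2 hr at room temperature.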
On the technique in general: Quantitative high-throughput screening tests each substance at several concentrations.

A short description of experiment [3]: qHTS assay to identify small molecule antagonists of the progesterone receptor (PR) signaling pathway - cell viability counter screen (AID 1346798). Further: series mostly up to about 92 µM; nearly all actives have a fitted effect of over 50% in size. An outline of the steps:
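Cytotoxicity read as CellTiter-Glo luminescence (30 min, room temperature) in the same wells as the beta-lactamase readout. HEK293T PR-UAS-bla cells in charcoal-stripped 2% FBS received compound and R5020, then 16 h at 37C, 5% CO2.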

A short description of experiment [4]: qHTS assay to identify small molecule agonists of the progesterone receptor (PR) signaling pathway - cell viability counter screen (AID 1346799; calls by dose curve; further: nearly all actives have a fitted effect of over 45% in size). Put shortly:
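Cytotoxicity measured by CellTiter-Glo luminescence (30 min, RT) in the same wells as the PR beta-lactamase agonist read. Those HEK293T cells had 16 h compound treatment at 37 C in 2% charcoal-stripped FBS medium.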

The nature of experiment [5]: qHTS assay to identify small molecule antagonists of the TGF-beta/Smad signaling pathway - cell viability counter screen (AID 1346824). Further: nearly all actives have a fitted effect of over 50% in size. An outline of the steps: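 SBE-bla HEK 293T cells were plated overnight at 37 C, then given compounds in DMSO plus TGF-beta1 (added as 0.25 ng/mL solution) for 5 hr. After the bla read, CellTiter-Glo was added to the same wells and luminescence read after 30 min at room temperature.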

Experiment [6] in a line: qHTS assay to identify small molecule agonists of the TGF-beta/Smad signaling pathway - cell viability counter screen (AID 1346829). Further: top concentration of the series differs between compounds; nearly all actives have a fitted effect of over 45% in size. Put shortly:
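After overnight seating at 37 C and 5% CO2, reporter cells got compounds for 5 hr and FRET substrate for 2 hr; cell viability then came from CellTiter-Glo luminescence.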

A short description of experiment [7]: qHTS assay to identify small molecule agonists of the TGF-beta/Smad signaling pathway (AID 1346859; active means well fitted activation curve with a large enough effect in the signal ratio in the repeat runs, not every such curve was filed as active; the % refers to the signal ratio; further: series mostly up to about 77 µM). An outline of the steps:
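Fluorescence (ex 405 nm; em 460 and 530 nm) was read 2 h after LiveBLAzer FRET substrate at RT. The preceding compound treatment of overnight-plated SBE-bla HEK293T cells lasted 5 h at 37 C.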

Experiment [8] in a line: Human pregnane X receptor (PXR) small molecule agonists, qHTS cell viability counter screen (AID 1346977). Further: nearly all actives have a fitted effect of over 50% in size. An outline of the steps:
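Same-well viability read: CellTiter-Fluor added after 23 hr compound exposure, fluorescence measured 1 hr later. Cells were PXR-Luc HepG2 seeded at 2,000/well in 5% charcoal-stripped FBS medium, rested 5 hr before dosing at 37 C.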

The nature of experiment [9]: Caspase-3/7 induction in HepG2 cells by small molecules, qHTS assay (AID 1346978). Further: nearly all actives have a fitted effect of over 15% in size. Put shortly: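 Wild-type HepG2 cells (2,000/well) were settled 5 h at 37 C, 5% CO2, then exposed to compounds in DMSO for 17 h. Caspase-3/7 activity was read by luminescence 30 min after adding Caspase-Glo 3/7 reagent at room temperature.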
Experiment [10] in a line: Caspase-3/7 induction in CHO-K1 cells by small molecules, qHTS cell viability counter screen (AID 1346979). Further: nearly all actives have a fitted effect of over 35% in size. An outline of the steps:
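Cytotoxicity counter screen: CellTiter-Fluor added to compound-treated wild-type CHO-K1 cells at 16 h (37C, 5% CO2), fluorescence measured 1 h later; same wells as caspase-3/7 measurement.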

Experiment [11] in a line: Caspase-3/7 induction in CHO-K1 cells by small molecules, qHTS assay (AID 1346980). Further: nearly all actives have a fitted effect of over 15% in size. Put shortly:
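Wild-type cells were seeded at 1,500 per well and settled 5 hr at 37 C, 5% CO2, then exposed to DMSO-dissolved compounds for 17 hr. Caspase-Glo 3/7 reagent was added, and luminescence was read after 30min at room temperature.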

The nature of experiment [12]: Caspase-3/7 induction in HepG2 cells by small molecules, qHTS cell viability counter screen (AID 1346981). Further: series mostly up to about 92 µM; nearly all actives have a fitted effect of over 30% in size. Put shortly:
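Counter screen for cytotoxicity: HepG2 exposed 16 hr to compounds, then CellTiter-Fluor viability signal (fluorescence, 1 hr reagent incubation).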

The target in experiment [13] is Nuclear receptor subfamily 1 group I member 2 (Rattus norvegicus) (UniProt Q9R1A7). As to the kind of experiment: Rat pregnane X receptor (rPXR) activation by small molecules, qHTS assay (AID 1346983). Further: nearly all actives have a fitted effect of over 20% in size. Conditions: rPXR luciferase reporter cells, One-Glo luminescence, 24 h; max activation: active compounds read high. An outline of the steps: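 Cell-based rPXR luciferase reporter assay, 2,000 cells per well, rested 5hr at 37 C before compound addition in DMSO, then 24 hr at 37 C. One-Glo reagent was added and luminescence read after 30 min at room temperature.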
Sequence of Nuclear receptor subfamily 1 group I member 2 (Rattus norvegicus) (Q9R1A7 whole entry, looked up): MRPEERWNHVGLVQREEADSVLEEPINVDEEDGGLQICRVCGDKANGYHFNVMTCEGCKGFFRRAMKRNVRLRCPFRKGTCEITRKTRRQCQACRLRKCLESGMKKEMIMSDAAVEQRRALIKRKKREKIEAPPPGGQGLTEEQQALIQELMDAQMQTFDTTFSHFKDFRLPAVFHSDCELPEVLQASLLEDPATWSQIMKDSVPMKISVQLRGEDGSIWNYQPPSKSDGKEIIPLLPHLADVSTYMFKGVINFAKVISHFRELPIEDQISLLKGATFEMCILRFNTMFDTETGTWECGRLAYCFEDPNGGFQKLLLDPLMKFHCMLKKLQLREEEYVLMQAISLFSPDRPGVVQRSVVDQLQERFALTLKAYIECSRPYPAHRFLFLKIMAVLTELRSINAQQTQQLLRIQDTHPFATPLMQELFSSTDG

Experiment [14] has as its target Thyrotropin-releasing hormone receptor (Homo sapiens) (UniProt P34981). The experiment in a line: qHTS assay to identify small molecule antagonists of the thyrotropin-releasing hormone receptor (TRHR) signaling pathway (AID 1346877; active means well fitted inhibition curve with a large enough effect in the repeat runs, not every such curve was filed as active; further: series mostly up to about 51 µM). An outline of the steps:
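In this cell-based calcium flux format, HEK293 cells expressing TRHR received test compound for 5 min before the agonist TRH (1 nM final). Dye loading lasted 2 h at 37 °C.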

Experiment [15] addresses Nuclear receptor subfamily 1 group I member 2 (Homo sapiens) (UniProt O75469). The experiment in a line: Human pregnane X receptor (PXR) small molecule agonists, qHTS assay (AID 1346982). Further: nearly all actives have a fitted effect of over 35% in size. An outline of the steps:
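Luminescence (ONE-Glo, 30 min RT) after 24 hr compound exposure of PXR-Luc HepG2 cells; cells rested 5 hr post-plating in 5% charcoal-stripped FBS medium.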

The target is the same in experiment [16]. The experiment in a line: CYP3A4 induction through human pregnane X receptor (PXR) by small molecules, qHTS assay (AID 1346984). Further: nearly all actives have a fitted effect of over 40% in size. Further: potency means the concentration at half of the fitted maximal effect. An outline of the steps: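 DPX-2 reporter cells; 24h cpd, 37C; Luciferin-IPA 3uM final x3h; One-Glo 30 min RT; lumi read.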
The target is the same in experiment [17]. As to the kind of experiment: Human pregnane X receptor (PXR) activation by small molecules, qHTS assay (AID 1346985). Further: nearly all actives have a fitted effect of over 40% in size. An outline of the steps:
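DPX-2 cells (HepG2 co-transfected with a PXR response element and a CYP3A4-promoter luciferase construct) were seeded at 2,000 per well, rested 5 hr at 37C, then exposed to DMSO-dissolved compounds for 24 hr. Activation was read as luciferase luminescence.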

In experiment [18] the target is Cytochrome P450 2D6 (Homo sapiens) (UniProt P10635). The experiment in a line: Cytochrome P450 Family 2 Subfamily D Member 6 (CYP2D6) small molecule antagonists: luciferase reporter qHTS assay (AID 1671196). Further: nearly all actives have a fitted effect of over 50% in size. Further: potency means the concentration at half of the fitted maximal effect. An outline of the steps: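 Inhibition of CYP2D6 was gauged by loss of luminescence, since light produced tracks the luciferin generated from a proluciferin substrate. A 10 min room-temperature preincubation preceded 1 h NADPH-supported turnover.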
Sequence of Cytochrome P450 2D6 (Homo sapiens) (P10635 whole entry, looked up): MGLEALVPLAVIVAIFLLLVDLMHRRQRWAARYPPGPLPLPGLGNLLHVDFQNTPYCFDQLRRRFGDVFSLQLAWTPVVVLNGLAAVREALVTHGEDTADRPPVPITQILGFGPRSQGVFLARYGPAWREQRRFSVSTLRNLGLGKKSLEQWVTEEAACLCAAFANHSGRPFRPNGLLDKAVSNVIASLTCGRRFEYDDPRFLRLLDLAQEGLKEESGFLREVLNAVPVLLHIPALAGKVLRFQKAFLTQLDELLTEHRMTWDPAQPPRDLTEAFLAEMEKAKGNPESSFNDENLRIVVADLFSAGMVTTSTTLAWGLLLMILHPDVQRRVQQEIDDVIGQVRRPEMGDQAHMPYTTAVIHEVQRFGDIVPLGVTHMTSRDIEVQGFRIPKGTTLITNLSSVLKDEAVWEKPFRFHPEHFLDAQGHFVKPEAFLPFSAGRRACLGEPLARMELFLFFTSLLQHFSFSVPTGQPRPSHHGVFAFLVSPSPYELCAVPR
For orientation: A reporter such as luciferase makes a cellular process visible.

Experiment [19] concerns the target Cytochrome P450 2C19 (Homo sapiens) (UniProt P33261). The experiment in a line: Cytochrome P450 Family 2 Subfamily C Member 19 (CYP2C19) small molecule antagonists: luciferase reporter qHTS assay (AID 1671197). Further: nearly all actives have a fitted effect of over 65% in size. Further: potency means the concentration at half of the fitted maximal effect. An outline of the steps:
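Inhibition of CYP2C19 was scored from loss of luminescence in a P450-Glo proluciferin substrate assay, NADPH-started and run 1 h at 37C, with ketoconazole as positive control.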

For experiment [20], the target named is Thyrotropin-releasing hormone receptor (Homo sapiens) (UniProt P34981). As to the kind of experiment: qHTS assay to identify small molecule agonists of the thyrotropin-releasing hormone receptor (TRHR) signaling pathway (AID 1346891; calls by dose curve; further: series mostly up to about 58 µM). Put shortly:
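Agonist-mode intracellular calcium readout: kinetic fluorescence over 3 min at 1 s intervals after compound addition to TRHR-HEK293 cells (18 h seeded, 2 h dye-loaded at 37 C). Fifteen concentrations, triplicates.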

Unmarked numbers belong to inactive results. Records with an inconclusive call do not appear. Activity calls are given as the source filed them. Unless noted, the call rests on the fitted dose curve; in most records, active means well fitted curve in the direction sought with a large enough effect in the repeat runs; inconclusive means weak or mixed curves; inactive means no such curve, though single readings can be large; an effect the other way counts as inactive or inconclusive.
On the % scale 0 is the no-effect control and ±100 the full control effect.

Sequence of Progesterone receptor (Homo sapiens) (P06401 whole entry, looked up): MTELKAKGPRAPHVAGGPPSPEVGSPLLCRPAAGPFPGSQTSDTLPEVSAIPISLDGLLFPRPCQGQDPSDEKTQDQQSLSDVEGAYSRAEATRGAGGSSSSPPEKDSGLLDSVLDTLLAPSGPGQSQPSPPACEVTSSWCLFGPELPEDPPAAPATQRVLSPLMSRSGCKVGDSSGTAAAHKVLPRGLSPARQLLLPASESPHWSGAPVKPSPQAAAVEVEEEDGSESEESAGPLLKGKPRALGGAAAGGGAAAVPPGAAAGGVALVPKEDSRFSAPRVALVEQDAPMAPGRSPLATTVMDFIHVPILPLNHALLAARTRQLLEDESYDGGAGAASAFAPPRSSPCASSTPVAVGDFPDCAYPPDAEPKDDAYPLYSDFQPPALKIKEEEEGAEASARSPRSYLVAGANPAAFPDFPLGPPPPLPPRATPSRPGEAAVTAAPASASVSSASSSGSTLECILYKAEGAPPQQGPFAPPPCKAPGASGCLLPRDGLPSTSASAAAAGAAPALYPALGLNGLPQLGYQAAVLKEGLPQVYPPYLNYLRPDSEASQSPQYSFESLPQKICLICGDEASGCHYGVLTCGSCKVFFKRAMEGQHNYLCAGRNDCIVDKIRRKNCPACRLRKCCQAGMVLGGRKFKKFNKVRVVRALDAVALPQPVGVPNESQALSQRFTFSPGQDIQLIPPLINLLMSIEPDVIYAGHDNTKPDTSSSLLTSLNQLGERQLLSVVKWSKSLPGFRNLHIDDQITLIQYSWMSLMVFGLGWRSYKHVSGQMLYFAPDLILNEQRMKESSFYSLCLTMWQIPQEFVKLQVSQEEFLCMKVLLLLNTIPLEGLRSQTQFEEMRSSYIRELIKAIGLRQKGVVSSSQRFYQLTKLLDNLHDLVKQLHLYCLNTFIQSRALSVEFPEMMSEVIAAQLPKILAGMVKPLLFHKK
Sequence of Nuclear receptor subfamily 1 group I member 2 (Homo sapiens) (O75469 whole entry, looked up): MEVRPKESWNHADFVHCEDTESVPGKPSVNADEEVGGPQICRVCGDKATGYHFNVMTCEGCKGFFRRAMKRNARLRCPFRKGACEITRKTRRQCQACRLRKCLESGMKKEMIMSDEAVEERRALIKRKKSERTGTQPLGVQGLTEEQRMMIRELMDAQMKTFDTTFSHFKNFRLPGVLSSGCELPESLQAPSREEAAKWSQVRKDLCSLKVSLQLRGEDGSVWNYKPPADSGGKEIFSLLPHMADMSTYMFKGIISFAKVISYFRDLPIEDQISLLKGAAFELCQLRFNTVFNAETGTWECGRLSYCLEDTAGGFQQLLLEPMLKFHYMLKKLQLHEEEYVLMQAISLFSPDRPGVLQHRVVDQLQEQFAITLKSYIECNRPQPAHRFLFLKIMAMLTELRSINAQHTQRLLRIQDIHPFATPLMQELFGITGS
Sequence of Thyrotropin-releasing hormone receptor (Homo sapiens) (P34981 whole entry, looked up): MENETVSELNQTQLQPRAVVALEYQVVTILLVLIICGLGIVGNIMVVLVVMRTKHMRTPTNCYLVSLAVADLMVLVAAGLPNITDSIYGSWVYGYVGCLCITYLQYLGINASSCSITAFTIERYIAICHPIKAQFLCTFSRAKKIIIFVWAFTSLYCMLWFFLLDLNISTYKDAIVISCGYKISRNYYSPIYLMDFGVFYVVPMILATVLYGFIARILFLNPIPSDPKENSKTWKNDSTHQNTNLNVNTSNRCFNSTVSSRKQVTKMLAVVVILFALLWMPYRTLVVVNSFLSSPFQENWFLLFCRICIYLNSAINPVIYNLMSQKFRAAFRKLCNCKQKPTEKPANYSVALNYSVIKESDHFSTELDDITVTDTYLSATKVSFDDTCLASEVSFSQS
Sequence of Cytochrome P450 2C19 (Homo sapiens) (P33261 whole entry, looked up): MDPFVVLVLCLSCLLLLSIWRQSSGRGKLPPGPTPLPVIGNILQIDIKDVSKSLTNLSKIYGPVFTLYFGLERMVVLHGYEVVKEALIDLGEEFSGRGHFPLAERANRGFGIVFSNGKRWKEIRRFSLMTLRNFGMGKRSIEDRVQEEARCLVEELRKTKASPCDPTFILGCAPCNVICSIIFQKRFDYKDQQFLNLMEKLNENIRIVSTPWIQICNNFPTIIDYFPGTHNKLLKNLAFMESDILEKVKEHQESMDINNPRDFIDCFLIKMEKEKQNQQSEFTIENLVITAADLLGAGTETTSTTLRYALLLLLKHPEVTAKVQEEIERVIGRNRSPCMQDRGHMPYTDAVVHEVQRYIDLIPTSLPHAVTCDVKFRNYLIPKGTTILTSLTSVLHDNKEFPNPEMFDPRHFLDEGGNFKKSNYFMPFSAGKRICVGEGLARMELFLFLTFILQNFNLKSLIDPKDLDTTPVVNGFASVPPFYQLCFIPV

Turning to `CCC(C)(CN(C)C)OC(=O)c1ccccc1` (centres undefined), the Potency entry in experiment [1], in experiment [2], in experiment [3], in experiment [4], in experiment [8] and in experiment [10] was “inactive” throughout. Also, the Potency result in experiment [12] is “inactive”. The call in [5], in experiment [6], in [7], in experiment [9] and in experiment [11] was inactive. The max activation in experiment [13] was -1.69%.
With `C[N+]1(C)[C@@H]2CC(OC(=O)[C@H](CO)c3ccccc3)C[C@H]1[C@@H]1O[C@@H]12` (some centres undefined), the Potency result in [1], in experiment [2], in experiment [3], in experiment [4], in experiment [8] and in [10] was “inactive” throughout. Moreover, the Potency result in [12], in experiment [15], in experiment [16], in experiment [17], in experiment [18] and in experiment [19] was “inactive” each time. The call in experiment [5], in [6], in experiment [7], in experiment [14], in [9] and in [11] was inactive. Also, the max activation in experiment [13] was -0.815%.
For the compound `COc1ccc2cc1Oc1cc3c(cc1OC)CC[N+](C)(C)[C@H]3Cc1ccc(cc1)Oc1c(OC)c(OC)cc3c1[C@@H](C2)[N+](C)(C)CC3`, the Potency result in experiment [1], in experiment [2], in experiment [3], in experiment [4], in experiment [20] and in experiment [8] was “inactive” each time. The Potency result in experiment [10], in experiment [12], in [15], in experiment [16], in experiment [17] and in experiment [18] was “inactive” in each case. The Potency result in experiment [19] is “inactive”. Further, the compound was classed as inactive in [5], in experiment [6], in [7] and in [14]. Further, the max activation in experiment [13] was 0.186%.
As to `CC1=C(C/C=C(\C)CCC[C@H](C)CCC[C@H](C)CCCC(C)C)C(=O)c2ccccc2C1=O`, the Potency result in experiment [1], in experiment [2], in experiment [3], in [4], in experiment [8] and in [10] was “inactive” in each case. Also, the Potency result in [12], in experiment [15], in experiment [17] and in [19] was “inactive” each time. Besides, the call in experiment [5], in [6], in experiment [7], in [9] and in [11] was inactive. Moreover, the max activation in [13] is -2.63%. Further, in experiment [16], the Potency was 11.2 µM (active).
For `C[N+]1(C)CCCC(OC(=O)C(O)(c2ccccc2)c2ccccc2)C1` (centres undefined), the Potency in experiment [1] was 15 µM (active); in experiment [18], 4.9 µM (active). Also, the Potency result in [2], in experiment [3], in experiment [4], in [8], in experiment [10] and in experiment [12] was “inactive” throughout. In addition, the Potency result in [15], in [16], in [17] and in [19] was “inactive” in each case. Moreover, the call in experiment [5], in [6], in experiment [7], in experiment [9] and in experiment [11] was inactive. For the same compound, the max activation in [13] is -3.64%.
As to `Cc1ccc(C(=O)c2ccccc2)cc1`, the Potency result in [1], in experiment [2], in [3], in [4], in experiment [8] and in [10] was “inactive” each time. The Potency entry in [12] and in [15] was “inactive” each time. For the same compound, the outcome in experiment [5], in [6], in experiment [7], in experiment [14], in experiment [9] and in [11] was inactive. Further, the Potency in experiment [19] is 10 µM (active).
In the case of `CCN1CCOCC1`, the Potency result in experiment [1], in [2], in experiment [3], in experiment [4], in experiment [20] and in experiment [8] was “inactive” each time. The Potency entry in [10], in experiment [12] and in experiment [15] was “inactive” in each case. The outcome in experiment [5], in experiment [6], in experiment [7], in [14] and in experiment [11] was inactive. In addition, the values for the Potency in [18] and in [19] were 6.21 µM (active) and 22 µM (active), respectively.
`CN(C)CCCCCCN(C)C`: the Potency entry in experiment [1], in [2], in experiment [3], in experiment [4], in [20] and in [8] was “inactive” in each case. For the same compound, the Potency result in experiment [10] and in experiment [12] was “inactive” throughout. Further, the call in experiment [5], in [6], in [7], in [14] and in experiment [11] was inactive.

The values are drawn from PubChem BioAssay (Tox21).
